SSB-PriA inh: blocks PriA binding to SSB C-terminal tail. AlphaScreen SSBct-PriA binding, biotinylated peptide. inhibition, % at 33 µM. 430,000 compounds, 0.6% hits. AID 1272365; in the data active = inhibition mostly above about 37%, no sharp cut-off; inactive = mostly below about 20%
Mtb FBA inh: inhibits M. tuberculosis FBA enzyme. 360,000 compounds, 2.3% hits. AID 588726. P9WQA3. purified M. tuberculosis FBA, fluorescence read-out. inhibition, % at 1 µM
Target sequence (P9WQA3 whole entry, looked up): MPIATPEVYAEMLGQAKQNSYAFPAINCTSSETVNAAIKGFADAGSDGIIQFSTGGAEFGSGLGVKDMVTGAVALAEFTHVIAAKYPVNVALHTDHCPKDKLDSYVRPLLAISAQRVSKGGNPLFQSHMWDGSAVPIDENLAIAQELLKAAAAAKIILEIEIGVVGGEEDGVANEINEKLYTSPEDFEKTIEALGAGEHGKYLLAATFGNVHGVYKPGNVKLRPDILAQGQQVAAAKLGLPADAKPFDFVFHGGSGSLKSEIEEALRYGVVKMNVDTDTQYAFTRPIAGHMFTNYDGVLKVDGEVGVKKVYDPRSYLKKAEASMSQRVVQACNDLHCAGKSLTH
Rv3671c protease: inhibitors of M. tuberculosis serine protease Rv3671c. P9WHR9. inhibition, % at 5.96 µM. 320,000 compounds, 0.048% hits. AID 2606; in the data active = inhibition above about 38%;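 note: extracellular domain of Rv3671c used as enzyme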
Mtb bLac sens: beta-lactam sensitization of Mtb H37Rv | 330,000 compounds, 0.27% hits | AID 434955 | inhibition, % at 25 µM | M. tuberculosis H37Rv growth with meropenem, percent inhibition; call rule not given here;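 note: growth measured after seven days incubation then overnight dye step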
GDH-TPI counter-1: GDH-TPI coupled enzyme inhibition counter-screen; GDH-TPI coupled enzyme counterscreen, NADH absorbance; inhibition, % at 4.8 µM; 360,000 compounds, 1.2% hits; in the data active = inhibition above about 30%
Mtb UGM inh: inhibitors of M. tuberculosis UDP-galactopyranose mutase; 320,000 compounds, 0.06% hits; inhibition, % at 10 µM; AID 504406; purified UGM, fluorescence polarization probe displacement; P9WIQ1; in the data active = inhibition above about 10%, passing the limit was not always enough
Mtb FBA confirm: confirmation of M. tuberculosis fructose-bisphosphate aldolase inhibitors; 5,600 compounds, 78% hits; inhibition, % at 1 µM; AID 651616; shares compounds with Mtb FBA inh; purified M. tuberculosis FBA, fluorescence read-out
GDH-TPI counter-2: inhibits GDH-TPI coupling enzymes, flagging Mtb FBA hits; shares compounds with Mtb FBA inh; GDH-TPI coupled enzyme counterscreen, fluorescence; inhibition, % at 1 µM; 5,600 compounds, 81% hits; AID 652141; in the data active = inhibition above about 10%
Hits are given with their value; - = inactive; . = no result given; + = active, no number. This is a sample that favours compounds with a hit; in the whole collection about 3.2% have one here. Cut-off read from the data, not from the text of the source, unless noted: active = inhibition above about 27%; inactive = the rest.

SMILES	SSB-PriA inh	Mtb FBA inh	Rv3671c protease	Mtb bLac sens	GDH-TPI counter-1	Mtb UGM inh	Mtb FBA confirm	GDH-TPI counter-2
COCCn1nnnc1C(c1ccccc1OC)N1CCN(c2ccccc2)CC1 (stereo not drawn)	-	40	-	-	-	-	60	41
CC(C)Cc1nc2oc3c(NCC4CCCO4)ncnc3c2c2c1CCC2 (stereo not drawn)	-	-	-	-	-	-	.	.
CC(=O)Nc1ccc(C2=NN(c3ccccc3)C(c3ccccc3)C2)cc1 (stereo not drawn)	-	105	-	-	-	-	42	33
O=C(N/N=C/c1ccc[nH]1)c1ccccc1[N+](=O)[O-]	.	-	-	-	-	-	.	.
COc1cc2c(cc1OC)CN(CC(O)c1ccccc1)CC2 (stereo not drawn)	-	57	-	-	-	-	41	33
COc1ccc(-c2coc3cc(O)ccc3c2=O)cc1	-	35	-	-	-	-	121	94
Cc1cccc(C2Nc3ccccc3C(=O)N2c2ccccc2)n1 (stereo not drawn)	-	61	-	-	-	-	47	46
COCc1cc(=O)n2[nH]c(-c3cccs3)cc2n1	-	30.1	-	-	-	-	64.9	65.8
COc1ccc([C@@]2(C)NN=C3Oc4ccccc4N32)cc1	-	.	.	.	.	.	.	.
CCOC(=O)Nc1nnc(-c2ccc(OC)c(OC)c2)s1	-	62.2	-	-	-	-	72.4	58.4
CCCn1c(-c2cccs2)nc2ccccc21	-	74	-	-	-	-	+	174
CCc1nc(Nc2ccc(N(C)C)cc2)c2oc3ccccc3c2n1	-	.	.	.	.	.	.	.
COc1cc2c(cc1OC)CN(Cc1cccs1)CC2	-	29	-	-	-	-	98	87
CN(C)c1ccc(-c2ccnc3c2CC(C)(C(=O)NCC2CCOCC2)O3)cc1 (stereo not drawn)	.	47.7	.	.	-	.	113.6	97.6
NC(=NN=Cc1ccc2c(c1)OCO2)c1nonc1N	-	.	.	.	.	.	.	.
O=C(COc1ccc(Cl)cc1Cl)NCCNc1cc(-n2cccn2)ncn1	-	.	.	.	.	.	.	.
COC(=O)[C@@]12CCCN1[C@H](c1ccc(-c3ccc(OC)cc3)c(OC)c1)[C@@H]1C(=O)N(C)C(=O)[C@@H]12	-	28.8	-	-	-	-	+	+
CC1=C(SCc2ccccc2)C(=O)c2ccccc2C1=O	-	-	.	.	-	.	.	.
CC1Cc2ccccc2N1C(=O)c1cc2c(=O)n3ccccc3nc2n1C (stereo not drawn)	-	-	-	-	-	-	.	.
CC1Cc2cc(C(O)=C3C(=O)C(=O)N(CCCN(C)C)C3c3ccncc3)ccc2O1 (stereo not drawn)	-	.	.	.	.	.	.	.
COc1cc2c(cc1OC)CC[N+](C)=C2	-	95.0	-	-	-	-	111.5	76.5
COc1c2ccc(C(=O)NCc3cc(C(F)(F)F)cc(C(F)(F)F)c3)cc2nn1C	-	46	-	-	-	-	97	73
CCN(CC)CC(=O)Nc1ccc(-c2nc3cc(NC(=O)CN(CC)CC)ccc3o2)cc1	-	88	-	-	-	-	+	150
CCCCOC(=O)c1ccc(NC(=O)c2cccn(OCc3ccccc3F)c2=O)cc1	-	.	.	.	.	.	.	.
CCOCCCNC(=S)NCCCNc1nc2c(C)c(C)ccc2cc1C#N	-	47.4	.	.	-	.	110.9	79.0
SMILES	SSB-PriA inh	Mtb FBA inh	Rv3671c protease	Mtb bLac sens	GDH-TPI counter-1	Mtb UGM inh	Mtb FBA confirm	GDH-TPI counter-2
CN(C)c1ccc(-c2ccnc3c2CC(C)(C(=O)NCc2ccncc2)O3)cc1 (stereo not drawn)	.	59.6	.	.	33.6	.	177.9	145.3
COc1ccccc1N1CCN(C(=O)COc2ccnc3c2CCCC3)CC1	-	.	.	.	.	.	.	.
Oc1ccc(/C=N/n2cc(-c3ccccc3)[nH]c2=S)cc1	.	42.3	-	-	-	-	137.1	116.6
Cc1ccc(-c2nc(C#N)c(NCCN3CCCCC3)o2)cc1	-	94	-	-	-	-	170	121
Cn1cc(C(=O)N2CCCCCC2)c(=O)c2cc(S(=O)(=O)N3CCCCC3)ccc21	-	-	-	-	-	-	.	.
Cc1cc(C)n(-c2nc(NCC(C)O)c3c4c(sc3n2)CCCC4)n1 (stereo not drawn)	-	-	-	-	-	-	.	.

Screens (PubChem BioAssay)
